Results filed as inconclusive are left out. Calls of active or inactive are those of the source. Calls come from the whole dose curve; as a rule, active = well fitted cell-killing curve with a large enough effect; inconclusive = small, poorly fitted or top-dose-only effect, or effect the other way; inactive = flat fitted curve, though single readings scatter.
Experiments:
Assay in all cases: Primary qHTS to identify gynecologic anti-cancer compounds using libraries of approved drugs and bioactive compounds (AID 1345084); note: nearly all actives have a fitted effect of over 55% in size
C33A = settings: Gynecologic cancer cell panel viability, ATPlite luminescence, 48 h; series mostly up to 57.5 µM
Outline: (§1)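 Cell viability after 48 h drug treatment, ATPlite luminescence readout; five doses.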

CAOV3 = settings: Gynecologic cancer cell panel viability, ATPlite luminescence, 48 h; series mostly up to 57.5 µM
Outline: as §1

CASKI = settings: Gynecologic cancer cell panel viability, ATPlite luminescence, 48 h; series mostly up to 57.5 µM
Outline: as §1

Es-2 = settings: Gynecologic cancer cell panel viability, ATPlite luminescence, 48 h; series mostly up to 57.5 µM
Outline: as §1

HeLa = settings: Gynecologic cancer cell panel viability, ATPlite luminescence, 48 h; series mostly up to 57.5 µM
Outline: as §1

Hek293T = settings: Gynecologic cancer cell panel viability, ATPlite luminescence, 48 h, control line for the selectivity index; series mostly up to 57.5 µM
Outline: as §1

JEG-3 = settings: Gynecologic cancer cell panel viability, ATPlite luminescence, 48 h; series mostly up to 57.5 µM
Outline: as §1

OV90 = settings: Gynecologic cancer cell panel viability, ATPlite luminescence, 48 h; series mostly up to 57.5 µM
Outline: as §1

PA-1 = settings: Gynecologic cancer cell panel viability, ATPlite luminescence, 48 h; series mostly up to 57.5 µM
Outline: as §1

SKOV3 = settings: Gynecologic cancer cell panel viability, ATPlite luminescence, 48 h; series mostly up to 57.5 µM
Outline: as §1

Tov-21-G = settings: Gynecologic cancer cell panel viability, ATPlite luminescence, 48 h; series mostly up to 57.5 µM
Outline: as §1

Tov112D = settings: Gynecologic cancer cell panel viability, ATPlite luminescence, 48 h; series mostly up to 57.5 µM
Outline: as §1

Measured: Potency

CC(=O)N1CCN(c2ccc(O)cc2)CC1
inactive: all assays above

CCOC(=O)C(=O)CCc1ccccc1
inactive: all assays above

O=C(C1CCCCC1)N1CC(=O)N2CCCc3ccccc3C2C1 (stereo unspecified)
inactive: all assays above

COc1cc(/C=C/C(N)=O)cc(OC)c1OC
inactive: all assays above

Cc1c(F)cc2c(=O)c(C(=O)O)cn3c2c1CCC3C (stereo unspecified)
inactive: all assays above

C/C=C(/C(=C/C)c1ccc(OC(C)=O)cc1)c1ccc(OC(C)=O)cc1
inactive: all assays above

CC(=O)c1cc2ccccc2s1
inactive: all assays above

Brc1ccc([C@H]2CN3CCSC3=N2)cc1
inactive: all assays above

CC(=O)c1ccc(O)c(C(N)=O)c1
inactive: all assays above

CCS(=O)(=O)c1ccc(OC)c(C(=O)OC)c1
inactive: all assays above

[O-][n+]1cccc(/C(Cl)=N/OC[C@@H](O)CN2CCCCC2)c1
inactive: all assays above

COCCc1ccc(OCC2CO2)cc1 (stereo unspecified)
inactive: all assays above

CC(C)(C)c1cc(C=O)cc(C(C)(C)C)c1O
inactive: all assays above

Cc1onc(-c2ccccc2)c1C(=O)Cl
inactive: all assays above

O=C(CCCl)NCc1ccccc1
inactive: all assays above

Cc1cc(CCCOc2c(C)cc(-c3noc(C(F)(F)F)n3)cc2C)on1
inactive: all assays above

O=C1CC(c2ccc(Cl)cc2)CC(=O)N1
inactive: all assays above

CCC(=O)O[C@]1(C(=O)COC)[C@@H](C)C[C@H]2[C@@H]3CCC4=CC(=O)C=C[C@]4(C)C3(F)[C@@H](O)C[C@@]21C (stereo partly specified)
inactive: all assays above

CCCOc1ccc2c(c1)CC[C@@H]1[C@@H]2CC[C@]2(C)C(OC)CC[C@@H]12 (stereo partly specified)
inactive: all assays above

C#CC(C)(CC)OC(=O)c1ccccc1C(=O)O (stereo unspecified)
inactive: all assays above

COc1cc(OC)nc(O[C@H](C(=O)O)C(OC)(c2ccccc2)c2ccccc2)n1
inactive: all assays above

CCC(C(=O)OCCN1CCOC(c2ccccc2)C1C)c1ccccc1 (stereo unspecified)
inactive: all assays above

CCCc1ccc(OCC(=O)N2CCN(C(=O)COc3ccc(CCC)cc3OC)CC2)c(OC)c1
inactive: all assays above
